# Assay outcomes as filed in PubChem.
# Sampled rows, rich in hits. Any-hit rate of the full collection: about 4.8%.
# ATXN2 expr inh = Primary qHTS for Inhibitors of ATXN expression | HEK-293 ATXN2-luciferase reporter, luminescence, 24 h | 0.72% of 360,000 active | Potency, µM (series often up to 57 µM), for the others: top-dose activity change, negative = inhibition, usual class: inhibitors; further: potency means the concentration at half of the fitted maximal effect; on the % scale 0 is the no-effect control and ±100 the full control effect; nearly all actives have a fitted effect of over 55% in size
#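 qHTS (up to 57 uM final) was run with 24 h compound exposure of reporter cells at 37 °C. Each well was multiplexed: SteadyGlo luminescence measured ATXN2-luciferase expression after a fluorogenic Gly-Phe-AFC viability readout (25 uM final).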
# ATXN viability = Viability Counterscreen for Primary qHTS for Inhibitors of ATXN expression | S2 cells (HEK-293 line with an ATXN2-luciferase reporter) viability, CellTiter-Fluor protease fluorescence, 24 h | 0.49% of 400,000 active | AID 651635, 2014 | Potency, µM (top dose mostly 56.7 µM), hits mostly cytotoxic; further: potency means the concentration at half of the fitted maximal effect; nearly all actives have a fitted effect of over 40% in size
# IL1B secr inh = qHTS for Inhibitors of Inflammasome Signaling: IL-1-beta AlphaLISA Primary Screen | THP-1 LPS/ATP IL-1B secretion, AlphaLISA, 16 h; stronger effect = lower value | activity change, % at 57.5 µM | 4.7% of 360,000 active | AID 743279, 2014; in the data active means activity change below about -50%; inconclusive means mostly about -30% to -49%; further: on the % scale 0 is the no-effect control and ±100 the full control effect
#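 THP-1 cells pretreated 1 hr with compounds (up to 57.5 uM final), then stimulated with LPS (250 ng/mL final) plus ATP (1.25 mM final); secreted IL-1B measured by AlphaLISA after 16 hr, decreased signal indicating inhibition.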
# USP2a inh = qHTS Assay for Inhibitors of Ubiquitin-specific Protease USP2a Using CHOP2 as the Reporter. Potency, µM (titrated, usually from 38.3 µM), for inactives: at the top dose activity change, negative = inhibition, hits mostly inhibitors. USP2 core, Ub-CHOP2 coupled fluorogenic reporter, 485/531. Ubiquitin carboxyl-terminal hydrolase 2 (Homo sapiens), O75604. 0.01% of 330,000 active. AID 463254, 2010;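 further: potency means the concentration at half of the fitted maximal effect; plate controls were DMSO wells for no effect and full inhibition by NEM control for full effect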
#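 Cell-free coupled assay: 10nM USP2 core preincubated 30min RT with compound in Tris-HCl pH 8.0/CaCl2/CHAPS buffer, then 25nM Ub-CHOP2 and 25nM reporter substrate; fluorescence (Ex 485/Em 531) read after 60min RT, normalized to NEM inhibition, concentration-response curves fitted.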
# USP1-UAF1 inh = Inhibitors of USP1/UAF1: Primary Screen | Ubiquitin carboxyl-terminal hydrolase 1 (Homo sapiens), O94782 | recombinant USP1/UAF1, Ub-Rhodamine cleavage fluorescence | Potency, µM (titrated, usually from 57.1 µM), inactives show at the highest dose activity change, negative = inhibition, usual class: inhibitors | 0.23% of 390,000 active; further: potency means the concentration at half of the fitted maximal effect; on the % scale 0 is the no-effect control and ±100 the full control effect; nearly all actives have a fitted effect of over 60% in size
# Target sequence (O94782 whole entry, looked up): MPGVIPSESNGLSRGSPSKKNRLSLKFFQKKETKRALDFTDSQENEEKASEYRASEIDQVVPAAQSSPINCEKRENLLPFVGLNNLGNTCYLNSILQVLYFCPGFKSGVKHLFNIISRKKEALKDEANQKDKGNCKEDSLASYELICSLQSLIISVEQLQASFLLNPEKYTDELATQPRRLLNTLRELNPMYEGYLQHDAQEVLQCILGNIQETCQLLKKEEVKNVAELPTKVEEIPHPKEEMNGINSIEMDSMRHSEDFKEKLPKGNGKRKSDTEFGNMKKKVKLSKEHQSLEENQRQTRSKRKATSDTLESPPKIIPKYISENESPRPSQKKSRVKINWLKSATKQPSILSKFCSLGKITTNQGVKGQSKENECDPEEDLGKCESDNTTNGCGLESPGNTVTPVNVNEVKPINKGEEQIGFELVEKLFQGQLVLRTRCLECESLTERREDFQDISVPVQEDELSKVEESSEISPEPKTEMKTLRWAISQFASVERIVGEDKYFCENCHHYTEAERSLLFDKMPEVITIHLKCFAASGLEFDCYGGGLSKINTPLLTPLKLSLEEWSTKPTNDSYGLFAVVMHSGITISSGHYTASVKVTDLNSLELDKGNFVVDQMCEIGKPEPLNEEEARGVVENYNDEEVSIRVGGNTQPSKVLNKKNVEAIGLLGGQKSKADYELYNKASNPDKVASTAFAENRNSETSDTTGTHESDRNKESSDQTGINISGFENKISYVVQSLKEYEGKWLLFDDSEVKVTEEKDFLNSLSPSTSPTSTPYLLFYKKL
#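 USP1/UAF1 complex (1 nM) preincubated 15 min at room temperature with compound, then Ub-Rho substrate (150 nM final) added. Kinetic fluorescence at 480/540 nm over 6 reads at 60 s intervals; 50 mM HEPES pH 7.8, 0.5 mM EDTA, 0.1 mg/ml BSA, 1 mM TCEP, 0.01% Tween-20.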
# An asterisk follows results filed as active; i = inactive; ? = inconclusive; nt = not tested or not shown. Unless noted, the call rests on the fitted dose curve; in most records, active means well fitted curve in the direction sought with a large enough effect; inconclusive means small, poorly fitted or top-dose-only effect, or another doubt; inactive means no such curve, though single readings can be large; an effect the other way counts as inactive or inconclusive.
SMILES,ATXN2 expr inh,ATXN viability,IL1B secr inh,USP2a inh,USP1-UAF1 inh
C#CCOCCOCCOCCNc1nc(N2CCN(C(=O)CCCCCCCCCCNC(=O)[C@H](CCCCN)n3cc(C[C@@H](C)CC)nn3)CC2)nc(N2CCN(C(=O)CCCCCCCCCCNC(=O)[C@H](CCCCN)n3cc(C[C@@H](C)CC)nn3)CC2)n1,22.4µM*,12.6µM*,-65.8*,nt,?
CC(C)c1nc(SCC(=O)N2c3ccccc3CC2C)c2ccccc2n1 (stereo not given),-10.1%,i,-99.0*,2.9%,-7.5%
CCOC(=O)c1cccc(NC(=O)Nc2c(C)n(C)n(-c3ccccc3)c2=O)c1,1.9%,i,nt,nt,-16.2%
C=CC[C@H](CC(=O)N(CCO)Cc1ccccc1)C(=O)N[C@H](COC(=O)[C@@H](CC=C)CC(=O)OC(C)(C)C)Cc1c[nH]c2ccccc12,22.4µM*,12.6µM*,-64.5*,-9.9%,-23.7%
Cc1ccc(C)n1-c1ccc(N2CCOCC2)c([N+](=O)[O-])c1,-20.2%,?,-67.8*,-3.8%,-12.0%
Cc1ccc(NC(=O)c2ccc3c(c2)C(=O)N(c2ccccc2C)C3=O)nc1,-14.0%,i,4.0,3.1%,6.1%
COc1cc(NC(=O)c2ccc(Cl)cc2)c(OC)cc1NC(=O)CN1CCCCC1,40.5%,i,-83.9*,-7.1%,-16.7%
Cc1[nH]c2ccccc2c1CCN(Cc1cccnc1)C(=S)Nc1ccc(F)cc1,-17.6%,?,-20.5,4.6%,-18.6%
COc1ccc(C(=O)N(C)CC2CCN(CCc3cccc(C(F)(F)F)c3)CC2)cc1C,-14.3%,?,-60.6*,-0.4%,-7.6%
COc1cccc(N=C2SC(CC(=O)Nc3ccccc3)C(=O)N2Cc2ccccn2)c1 (stereo not given),-23.7%,i,-62.7*,-7.9%,-23.1%
COc1ccc(CCNC(=O)c2ccc3c(c2)N(Cc2ccc(F)cc2)CCS3)c(OC)c1,-13.3%,i,-54.8*,0.9%,-21.7%
COc1ccc(C2CC(c3ccccc3)=NN2C(=O)COC(=O)C2(C)CC2(Cl)Cl)cc1 (stereo not given),-30.3%,i,-68.1*,5.3%,-19.8%
O=C(Cn1cc[n+](CC(=O)c2ccc(Cl)cc2Cl)c1)c1ccc(Cl)cc1Cl,-36.7%,?,-82.2*,-5.6%,-17.3%
Cc1ccc(S(=O)(=O)Nc2nc3ccccc3nc2NCc2ccco2)cc1,142.0%,i,13.6,4.9%,?
CN1CCN(c2ccc(-c3cccc(NC(=O)COc4ccc(Cl)cc4)c3)nn2)CC1,-11.9%,?,-70.2*,-0.5%,-16.5%
O=C(Cc1ccc(S(=O)(=O)N2CCOCC2)s1)Nc1cc(C(F)(F)F)cc(C(F)(F)F)c1,?,?,-59.6*,-1.1%,-12.2%
C/C(=N\NC(N)=S)c1ccc2c(c1)OCCO2,1.1%,?,3.4,-1.7%,-4.7%
Cc1nn(C)c2c1c(C(F)(F)F)cc(=O)n2C(C)C(=O)NCc1ccccc1 (stereo not given),0.8%,i,nt,nt,-26.3%
C=CCOC(=O)C1=C(C)NC(SC)=C(C#N)C1c1cccs1 (stereo not given),?,i,-12.4,1.6%,-16.3%
Cn1c(=NC(=O)CCl)sc2ccccc21,?,31.6µM*,-120.2*,1.8%,-9.0%
CC(=O)Oc1cccc(O)c1,13.1%,i,nt,nt,nt
COc1cc(/C=N/N(C)c2ccccc2)ccc1O,103.2%,i,?,5.2%,-2.1%
CN(C)S(=O)(=O)c1ccc(-c2csc(N/N=C/c3ccc(O)cc3)n2)cc1,?,nt,-103.4*,-0.7%,-15.6%
Cc1cc2oc(=O)c(CC(=O)NCCCN(C)C)c(C)c2c2occ(C(C)(C)C)c12,-27.7%,22.4µM*,-97.8*,0.0%,-5.1%
COc1ccc2cc3cc(C(=O)NCCCN4CCOCC4)oc3nc2c1,-2.8%,i,-8.8,1.0%,-12.8%
SMILES,ATXN2 expr inh,ATXN viability,IL1B secr inh,USP2a inh,USP1-UAF1 inh
Cc1ccc2c(c1)C1C=CCC1C(C(=O)O)N2 (stereo not given),nt,nt,nt,2.3%,nt
CCOc1ccc(C(=O)C2CCN(C(=O)c3ccc([N+](=O)[O-])cc3)CC2)cc1,nt,nt,-2.8,-0.2%,-8.3%
Cc1cc(O)c(C(C)C)cc1NC(=O)Nc1cccc2ccccc12,?,i,-66.0*,0.2%,-15.0%
O=C(C1CCC1)N1CCCc2cc(S(=O)(=O)N3CCN(c4cccc(Cl)c4)CC3)ccc21,-10.5%,i,nt,nt,-5.1%
COC(=O)Cn1cc(C(=O)C2CC2)c2ccccc21,-6.3%,i,-89.1*,3.8%,-5.9%
Fc1ccc(N/N=C2/CC(c3ccccc3)Oc3ccccc32)c(F)c1 (stereo not given),17.6%,i,-52.0*,2.0%,-26.3%
C=Cc1ccc(Cn2c(C(=O)O)c(CNCCc3ccccc3)c3ccc(C)cc32)cc1,?,22.4µM*,nt,nt,-24.8%
COc1cccc(NC(=O)N(C)C[C@H]2OCc3cn(nn3)CCCC(=O)N([C@@H](C)CO)C[C@@H]2C)c1,11.4%,i,0.0,nt,5.9%
Cc1nn(-c2ccccc2)c(OC(=O)c2ccccc2F)c1S(=O)(=O)c1ccccc1,-9.2%,i,nt,nt,-15.9%
COc1cc(CNCCc2ccccc2)cc(Br)c1OCC(=O)Nc1ccccc1C,nt,28.2µM*,-67.3*,-1.7%,-22.9%
Clc1ccc2nc(C3CCN(Cc4nnnn4C4CCCCC4)CC3)[nH]c2c1,-14.4%,i,-0.6,-1.5%,-7.5%
N#Cc1c([N+](=O)[O-])cc([N+](=O)[O-])cc1S(=O)(=O)Cc1ccccc1,?,31.6µM*,-112.2*,-2.0%,-27.9%
O=C(/C=C/c1ccccc1[N+](=O)[O-])c1ccccc1Br,?,?,-103.5*,2.1%,-18.9%
CCN(CC)CCCn1c2c(c(SCC(=O)N3CCCc4ccccc43)nc1=O)CCC2,1.5%,i,-17.4,-0.6%,-15.6%
COc1ccc(-c2cc(-c3nc4ccccn4c3NCc3ccccc3)ccc2OC)cc1,3.98µM*,7.94µM*,-56.2*,3.2%,-13.8%
CSCC[C@H](NC(=O)[C@H](Cc1ccccc1)n1c(=O)[nH]c2ccccc2c1=O)C(=O)N1CCC[C@H]1C(=O)O,-3.9%,i,9.6,1.9%,-9.2%
Cc1ccc(S(=O)(=O)NCCC(=O)N2CCN(c3cccc(Cl)c3)CC2)cc1C,-30.3%,i,-1.2,0.7%,-2.4%
O=C(CC1C(=O)NCCN1CC1CCCCC1)NCc1ccc(F)cc1F (stereo not given),-16.4%,i,-65.7*,1.0%,-19.8%
